Source: PubChem (several laboratories)
Mtb betalactam: beta-lactam sensitization of Mtb H37Rv, H37Rv; inhibition, % at 25 µM; 330,000 compounds, 0.27% hits; M. tuberculosis H37Rv growth with meropenem, percent inhibition; call rule not given here;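 further: growth measured after seven days incubation then overnight dye step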
Mtb UGM inh: M. tuberculosis UGM enzyme inhibitors, primary screen, biochemical, fluorescence polarization, single point; 320,000 compounds, 0.06% hits; inhibition, % at 10 µM; purified UGM, fluorescence polarization probe displacement; UDP-galactopyranose mutase (Mycobacterium tuberculosis (strain ATCC 25618 / H37Rv)), …; in the data active means inhibition above about 10%, passing the limit was not always enough
PriA SSB inh: inhibitors of Klebsiella pneumoniae PriA binding to SSB C-terminal tail, primary screen, biochemical, AlphaScreen | 430,000 compounds, 0.6% hits | inhibition, % at 33 µM | PriA–SSB C-terminal tail interaction (Klebsiella pneumoniae) | AlphaScreen SSBct-PriA binding, biotinylated peptide; in the data active means inhibition mostly above about 37%, no sharp cut-off; inactive means mostly below about 20%
Mtb FBA inh: Mtb FBA enzyme inhibitors, primary screen, biochemical, fluorescence, strain H37Rv. 360,000 compounds, 2.3% hits. purified M. tuberculosis FBA, fluorescence read-out. inhibition, % at 1 µM
Rv3671c inh: Rv3671c serine protease inhibitors, primary screen, biochemical, fluorescence polarization, M. tuberculosis H37Rv; AID 2606, 2010; 320,000 compounds, 0.048% hits; P9WHR9; inhibition, % at 5.96 µM; in the data active means inhibition above about 38%;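 further: extracellular domain of Rv3671c used as enzyme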
Target sequence (P9WHR9 whole entry, looked up, the tested form may be a part): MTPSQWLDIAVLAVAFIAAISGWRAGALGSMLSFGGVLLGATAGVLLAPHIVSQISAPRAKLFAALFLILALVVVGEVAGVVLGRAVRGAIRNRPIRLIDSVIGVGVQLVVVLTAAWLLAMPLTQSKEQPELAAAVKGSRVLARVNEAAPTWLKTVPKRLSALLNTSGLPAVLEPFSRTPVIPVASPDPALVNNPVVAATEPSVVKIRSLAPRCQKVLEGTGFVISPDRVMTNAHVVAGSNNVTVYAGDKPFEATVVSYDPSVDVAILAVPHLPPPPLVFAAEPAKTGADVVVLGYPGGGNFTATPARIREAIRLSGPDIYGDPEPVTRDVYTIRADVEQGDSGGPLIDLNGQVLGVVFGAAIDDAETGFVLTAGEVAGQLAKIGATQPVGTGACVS
GDH-TPI counter-1: GDH-TPI coupling enzyme inhibitors, primary screen, artefact control for M. tuberculosis FBA inhibitor project, biochemical, absorbance, full deck. 360,000 compounds, 1.2% hits. GDH-TPI coupled enzyme counterscreen, NADH absorbance. inhibition, % at 4.8 µM; in the data active means inhibition above about 30%
Mtb FBA inh conf: M. tuberculosis aldolase blockers, biochemical, fluorescence, strain H37Rv, confirmation | shares compounds with Mtb FBA inh | purified M. tuberculosis FBA, fluorescence read-out | inhibition, % at 1 µM | 5,600 compounds, 78% hits | AID 651616, 2012
GDH-TPI counter-2: GDH-TPI coupling enzyme inhibitors, artefact control for M. tuberculosis FBA inhibitor project, biochemical, fluorescence, high throughput | AID 652141, 2013 | 5,600 compounds, 81% hits | inhibition, % at 1 µM | GDH-TPI coupled enzyme counterscreen | shares compounds with Mtb FBA inh; in the data active means inhibition above about 10%
Large screens that a line does not name were inactive (follow-up assays come after a bar, where shown). The list is not random: actives were taken first. Their share in the collection is about 3.2%. Unless noted, no stated cut-off is given here; in the data, active means inhibition above about 27%; inactive means the rest.

CCOC(=O)c1cc(-c2cc3ccccc3o2)nc2c1c(=O)[nH]c(=O)n2CCOC	Mtb FBA inh 46 | Mtb FBA inh conf inactive | GDH-TPI counter-2 inactive
CN1CCN(C(CNC(=O)c2c(F)cccc2Cl)c2ccsc2)CC1 (stereo not drawn)	none (no result: Mtb betalactam, Mtb UGM inh, Mtb FBA inh, Rv3671c inh, GDH-TPI counter-1)
COC(=O)C1(C)CCc2c(ccc3ccccc23)C1=O (stereo not drawn)	Mtb FBA inh 35 (no result: Mtb betalactam, Mtb UGM inh, PriA SSB inh, Rv3671c inh, GDH-TPI counter-1) | Mtb FBA inh conf 56 | GDH-TPI counter-2 47
CCCCc1cc(=O)oc2c(C)c(OCC(=O)N3CCC(C(=O)O)(c4ccccc4)CC3)ccc12	Mtb FBA inh 35 | Mtb FBA inh conf 182 | GDH-TPI counter-2 131
COc1ccccc1Oc1nc(-c2ccccc2)cc(C)c1S(C)(=O)=O	Mtb FBA inh 64 (no result: Mtb UGM inh) | Mtb FBA inh conf 37 | GDH-TPI counter-2 43
Cc1c(C)c2c(OCC(=O)NCc3ccncc3)cc3c(c2oc1=O)CCC(C)(C)O3	Mtb FBA inh 31 | Mtb FBA inh conf active | GDH-TPI counter-2 active
CC(=O)N1CCc2c(sc(NC(=O)C3CC3)c2C(N)=O)C1	none (no result: Mtb betalactam, Mtb UGM inh, Mtb FBA inh, Rv3671c inh, GDH-TPI counter-1)
Cc1ccc(NS(=O)(=O)c2cc(-c3cc(C)no3)ccc2C(C)C)nc1	Mtb FBA inh 37 | Mtb FBA inh conf 29 | GDH-TPI counter-2 24
COc1cc(OC)c2c(-c3ccccc3)cc(=O)oc2c1C(CC(=O)N1CCN(c2ccccc2)CC1)c1ccc(N(C)C)cc1 (stereo not drawn)	none
CSc1nsc(SC)c1CO	Mtb FBA inh 39 | Mtb FBA inh conf inactive | GDH-TPI counter-2 inactive
Cc1cc(S(=O)(=O)NCC(C)C)ccc1OCC(=O)NCC1CCCO1 (stereo not drawn)	none
O=C(Nc1ccncc1)c1ccc(=O)n(Cc2ccc(F)cc2)n1	none (no result: Mtb betalactam, Mtb UGM inh, Mtb FBA inh, Rv3671c inh, GDH-TPI counter-1)
O=C(NCCC1=CCCCC1)C1(c2cccs2)CCCC1	none (no result: Mtb betalactam, Mtb UGM inh, Mtb FBA inh, Rv3671c inh, GDH-TPI counter-1)
CCC1(OC(=O)CN(C)C)C(=O)OCc2c1cc1n(c2=O)Cc2cc3c(N)cccc3nc2-1 (stereo not drawn)	Mtb FBA inh 53 (no result: Mtb betalactam, Mtb UGM inh, Rv3671c inh) | Mtb FBA inh conf inactive | GDH-TPI counter-2 inactive
COc1ccc(C2C(C#N)=C(C)NC3=C2C(=O)CC(C)(C)C3)c(OC)c1 (stereo not drawn)	none
CCc1cc(=O)n2[nH]c(-c3ccccc3)c(-c3ccccc3)c2n1	Mtb FBA inh 34 | Mtb FBA inh conf 150 | GDH-TPI counter-2 111
COc1ccc(CNC(=O)COc2cc3c(c4oc(=O)cc(C)c24)CCC(C)(C)O3)cc1OC	Mtb FBA inh 39 | Mtb FBA inh conf 54 | GDH-TPI counter-2 38
CN(CCOc1ccc(Cl)cc1)C(=O)c1cc(-c2ccco2)nc2ccccc12	Mtb FBA inh 37 | Mtb FBA inh conf 174 | GDH-TPI counter-2 127
O=C(NN=Cc1ccc(Cl)cc1)c1cc2c(s1)-c1ccccc1CC2	none (no result: Mtb betalactam, Mtb UGM inh, Mtb FBA inh, Rv3671c inh, GDH-TPI counter-1)
C/C(C=Nn1c(-c2cc(C)[nH]n2)n[nH]c1=S)=C\c1ccco1	none (no result: Mtb betalactam, Mtb UGM inh, Mtb FBA inh, Rv3671c inh, GDH-TPI counter-1)
CCCNC(=O)c1ccc(-c2nc3ccccc3s2)s1	Mtb FBA inh 48, GDH-TPI counter-1 32 | Mtb FBA inh conf 100 | GDH-TPI counter-2 66
CCOC(=O)c1c(NC(=O)COC(=O)c2nccnc2N)sc2c1CCC2	Mtb FBA inh 45 | Mtb FBA inh conf 124 | GDH-TPI counter-2 93
Cc1ccc(Oc2cccc(NS(=O)(=O)c3ccccc3)c2)nn1	none (no result: Mtb betalactam, Mtb UGM inh, Mtb FBA inh, Rv3671c inh, GDH-TPI counter-1)
COc1ccc(OCc2nc(C#N)c(NCCCn3ccnc3)o2)cc1	none
CCCNC(=O)c1oc2ccc3c(c2c1C)C(O)CC(C)(C)O3 (stereo not drawn)	Mtb FBA inh 49 (no result: Rv3671c inh) | Mtb FBA inh conf inactive | GDH-TPI counter-2 inactive
Cc1ccc(NC(=O)CN(C)C(=O)c2cc(-c3ccco3)nc3ccccc23)cc1	none
CC(C)n1cc(-c2ccc(Cl)cc2)cc(C#N)c1=O	none
COc1ccccc1OCC(=O)NCCCc1ccc(N(C)C)cc1	none (no result: Mtb betalactam, Mtb UGM inh, Mtb FBA inh, Rv3671c inh, GDH-TPI counter-1)
O=C(Nc1ccccc1-c1cn2ccccc2n1)c1cc(=O)[nH]c(=O)[nH]1	none (no result: Mtb betalactam, Mtb UGM inh, Mtb FBA inh, Rv3671c inh, GDH-TPI counter-1)
CN(C)N=Cc1ccc(N2CCOCC2)cc1	none (no result: Mtb betalactam, Mtb UGM inh, Mtb FBA inh, Rv3671c inh, GDH-TPI counter-1)
